Shown are actives, neighbours in structure and some others; about 19% of the full set was active somewhere.
Pf growth 96h: inhibits malaria parasite growth, 96 h; P. falciparum luciferase reporter growth, 96 h; AID 504834; 320,000 tested, 6.9% active; Potency, µM (titrated, usually from 28.7 µM), hits mostly inhibitors
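Delayed-death screen, second-generation endpoint: infected erythrocytes, 2% hematocrit, 0.05% parasitemia final; 96 hours at 37 C, 5% CO2; luciferase detection reagent; luminescence decrease equals reduced growth.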
Shiga toxin inh: inhibitors of Shiga toxin in Vero cells | AID 2315 | Vero cells, Shiga toxin protein synthesis inhibition reporter | 290,000 tested, 9.2% active | inhibition, % at 38.7 µM; in the data active = inhibition mostly above about 28%, no sharp cut-off; inactive = mostly below about 43%
Marburg entry inh: inhibitors of Marburg virus binding or cell entry; Marburg virus pseudotyped entry inhibition, cell reporter; Potency, µM (top dose mostly 37.8 µM), most hits filed as inhibitors; 300,000 tested, 1.8% active; AID 540276; calls by dose curve; tested in HEK293 cells
CHX counter: affects cycloheximide protein synthesis inhibition readout, counter-screen; max response, %; cell reporter, cycloheximide protein synthesis inhibition counterscreen; AID 2314; 300,000 tested, 12% active; in the data active = max response mostly above about 13%, no sharp cut-off; inactive = mostly below about 14%; also: read at 38.3 µM for the half of the compounds with a filed dose
Pf growth 48h: P. falciparum growth inhibition at 48 hours (one generation); P. falciparum luciferase growth in erythrocytes, 48 h; Potency, µM (highest dose often 28.7 µM), actives largely listed as inhibitors; 310,000 tested, 5.9% active; AID 504832
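Parasite viability was followed by luminescence of a genomically integrated firefly luciferase. Cultures held 0.1% parasitemia at 2% hematocrit (final), incubated under 5% CO2 at 37 C.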
Lassa entry inh: Lassa virus entry inhibition. Lassa virus pseudotype entry inhibition, cell reporter. Potency, µM (titrated, usually from 37.9 µM), actives largely listed as inhibitors. 300,000 tested, 1.2% active. AID 540256; calls by dose curve; tested in HEK293 cells; also: nearly all actives have a fitted effect of over 50% in size
Numbers stand for hits. Unless noted, calls follow the shape of the dose curve; as a rule, active = well fitted inhibition curve with a large enough effect; inconclusive = small, poorly fitted or top-dose-only effect, or another doubt; inactive = no such curve, though single readings can be large or run the other way.

For CC(=O)Nc1ccc2nc(NC(=O)c3cccnc3)sc2c1 the results were Pf growth 96h inactive, Shiga toxin inh 46, CHX counter 27 and Pf growth 48h inactive.
Screening Cc1nc(-c2ccccc2)cc(-c2ccccc2)n1 returned Marburg entry inh inactive and Lassa entry inh inactive.
`O=C(CSc1nc2c(c(=O)[nH]1)CN(Cc1ccc3c(c1)OCO3)CC2)Nc1ccc(F)c(F)c1` gave Marburg entry inh inactive and Lassa entry inh inactive.
`CCOc1[nH]n(-c2ccc(Cl)cc2)c(=O)c1C=Nc1ccc(OC)cc1` gave Pf growth 96h inconclusive, Shiga toxin inh inactive, Marburg entry inh inactive, CHX counter inactive, Pf growth 48h inactive and Lassa entry inh inactive.
Screening CSC1=N/C(=C\c2cccnc2)C(=O)N1c1ccccc1 returned Pf growth 96h inconclusive, Shiga toxin inh inactive, Marburg entry inh inactive, CHX counter 27, Pf growth 48h inactive and Lassa entry inh inconclusive.
O=C(CC(=O)N/N=C/c1ccccc1O)NCc1cccnc1 was read as Pf growth 96h inconclusive, Shiga toxin inh inactive, Marburg entry inh inconclusive, CHX counter inactive, Pf growth 48h inactive and Lassa entry inh inconclusive.
COc1ccc(-c2coc3cc(O)ccc3c2=O)cc1OC was read as Pf growth 96h inconclusive, Shiga toxin inh inactive, Marburg entry inh inactive, CHX counter 34, Pf growth 48h inactive and Lassa entry inh inactive.
`CN(C(=O)c1c[nH]c(=O)cc1C(F)(F)F)c1ccc(Cl)cc1` gave Pf growth 96h inconclusive, Shiga toxin inh inactive, CHX counter inactive and Pf growth 48h inconclusive.
CCOC(=O)c1c(NC(C)=O)sc2c(OCC(O)CNC(C)(C)C)c(Br)ccc12 (stereo unspecified) was read as Pf growth 96h inactive, Shiga toxin inh inactive, CHX counter inactive and Pf growth 48h inactive.
For O=C(CN1C(=O)NC2(CCOc3ccccc32)C1=O)c1ccc(Cl)cc1 (stereo unspecified) the results were Pf growth 96h inactive, Marburg entry inh inactive, Pf growth 48h inactive and Lassa entry inh inactive.
Screening CC(O)(CS(=O)(=O)c1ccccc1)C(=O)Nc1cccc(C(F)(F)F)c1 (stereo unspecified) returned Pf growth 96h inconclusive, Shiga toxin inh inactive, Marburg entry inh inactive, CHX counter inactive, Pf growth 48h inactive and Lassa entry inh inactive.
COc1cccc(C(C(=O)NC(C)(C)C)N(C(=O)CCC(=O)Nc2cc(C)on2)C2CC2)c1OC (stereo unspecified) was read as Pf growth 96h inconclusive, Shiga toxin inh inactive, Marburg entry inh inactive, CHX counter inactive, Pf growth 48h inactive and Lassa entry inh inactive.
For Cc1cccc(C(=O)N2CCCCCC2)c1[N+](=O)[O-] the results were Pf growth 96h inactive, Shiga toxin inh inactive, CHX counter inactive and Pf growth 48h inactive.
CCCN(CC1CC1)CC(O)c1ccccc1 (stereo unspecified) was read as Pf growth 96h 13µM, Shiga toxin inh inactive, Marburg entry inh inconclusive, CHX counter inactive, Pf growth 48h 15µM and Lassa entry inh inactive.
O=C1NC(=O)C(=Cc2ccc(-c3ccc(F)cc3O)o2)C(=O)N1 was read as Pf growth 96h inactive, Shiga toxin inh inactive, CHX counter 14 and Pf growth 48h inactive.
COc1ccc2c(c1)C(=NNc1ccc(C(=O)O)cc1)c1cc(OC)ccc1-2 was read as Pf growth 96h inactive, Shiga toxin inh inactive, CHX counter inactive and Pf growth 48h inconclusive.
Screening CCOC(=O)c1sc(NC(=O)COc2ccc3c(c2)OCO3)nc1C returned Pf growth 96h inactive, Shiga toxin inh inactive, Marburg entry inh inconclusive, CHX counter inactive, Pf growth 48h inactive and Lassa entry inh inactive.
CCN(CC)c1ccc(C2C3CCCCC3(O)CCN2CC(=O)N2CCCCC2)cc1 (stereo unspecified) was read as Pf growth 96h inconclusive, Shiga toxin inh inactive, Marburg entry inh inconclusive, CHX counter inactive, Pf growth 48h inconclusive and Lassa entry inh inactive.
`Cc1ccc(N(C(=O)Nc2ccccc2)C2=NCCC2)cc1` gave Pf growth 96h inactive, Shiga toxin inh inactive, Marburg entry inh inactive, CHX counter 17.5, Pf growth 48h inactive and Lassa entry inh inactive.
For [O-]C1=N/[N+](=C/c2ccc(Cl)cc2)CC1 the results were Shiga toxin inh inactive, Marburg entry inh inactive, CHX counter inactive, Pf growth 48h inactive and Lassa entry inh inactive.
`CC(C)C(=O)NC(c1cccc([N+](=O)[O-])c1)c1ccc2cccnc2c1O` (stereo unspecified) gave Pf growth 96h inactive, Shiga toxin inh inactive, Marburg entry inh inconclusive, CHX counter inactive, Pf growth 48h 3.7µM and Lassa entry inh 7.08µM.
`COC(=O)C1=C(c2ccc(OC)c(OC)c2)C[C@@H]2CC[C@H]1N2C(=O)NCc1cc(C)oc1C(F)(F)F` gave Pf growth 96h inconclusive and Pf growth 48h 9.28µM.
Screening Cc1cccc(-c2noc(CN(C(=O)c3ccccc3Cl)C(C)C)n2)c1 returned Marburg entry inh inactive and Lassa entry inh inactive.
O=C(Nc1ccc2oc(-c3ccccc3)nc2c1)c1ccco1 was read as Pf growth 96h inconclusive, Shiga toxin inh 78.2, Marburg entry inh inconclusive, CHX counter 93.8, Pf growth 48h inactive and Lassa entry inh inconclusive.
`COc1ccc(N2CCN(C(=O)Nc3ccc(Cl)cc3)CC2)cc1` gave Marburg entry inh inactive and Lassa entry inh inactive.
COc1ccc(NC(=O)N2CCC(c3ccccc3)C2)c(OC)c1 (stereo unspecified) was read as Pf growth 96h inactive, Shiga toxin inh inactive and CHX counter inactive.
Screening Nc1nnc(SCC(=O)OCc2ccc(F)cc2)s1 returned Pf growth 96h inactive, Shiga toxin inh inactive, Marburg entry inh inactive, CHX counter inactive, Pf growth 48h inactive and Lassa entry inh inactive.
O=C(Nc1ccn(Cc2c(F)c(F)cc(F)c2F)n1)c1cccc(Cn2cc([N+](=O)[O-])cn2)c1 was read as Pf growth 96h 9.3µM, Shiga toxin inh inactive, Marburg entry inh inconclusive, CHX counter inactive and Lassa entry inh inactive.
CCOc1cc(N2CCOCC2)c(OCC)cc1NC(=O)CCS(=O)(=O)c1ccc(Cl)cc1 was read as Pf growth 96h 7.4µM, Shiga toxin inh inactive, Marburg entry inh inactive, CHX counter inactive, Pf growth 48h inconclusive and Lassa entry inh inactive.
`O=C(c1cc(COc2cccc(C(F)(F)F)c2)on1)N1CCc2ccccc2C1` gave Marburg entry inh inactive and Lassa entry inh inconclusive.
Screening COC(=O)CN1C(=O)C(C)=C(c2ccc(C)cc2)S1(=O)=O returned Pf growth 96h inactive, Shiga toxin inh inactive, Marburg entry inh inactive, CHX counter inactive, Pf growth 48h inactive and Lassa entry inh inactive.
`COc1cc(OC)cc(C(=O)NCCn2ccc3ccccc32)c1` gave Pf growth 96h inconclusive, Shiga toxin inh inactive and CHX counter inactive.
CCN(CC)C(=O)c1cc2c(=O)c3cc(F)ccc3oc2nc1C was read as Pf growth 96h inactive, Shiga toxin inh 63.7, Marburg entry inh inconclusive, CHX counter 38.5, Pf growth 48h inactive and Lassa entry inh inactive.
